We go through 17 compounds from PubChem BioAssay (NCI).

The panel holds about 83,000 compounds, 20% with a hit somewhere; the sample as a whole holds those more often.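 Cells were grown in 96-well plates and exposed to the test compound at a single concentration for 48 hours; results are reported as percent growth, with values below 10 considered active.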 Unmarked numbers belong to inactive results. Activity calls are given as the source filed them.

Among the test systems are T-47D breast; BT-549 breast; MDA-MB-435 melanoma; SW-620 colon; MCF7 breast; HCT-116 colon; HCC-2998 colon; KM12 colon.
What all share (experiment): NCI-60 one-dose screen, 48 h (100 = growth as untreated, 0 = no growth, -100 = all killed)
Common to all, as to settings: 10 µM unless noted

In the case of `Cc1cc(=O)[nH]c(N=Nc2c(O)[nH]c3ccccc23)n1`, the growth in the assay with T-47D breast is 105%; in the assay on BT-549 breast, 99.3%; with MDA-MB-435 melanoma it was 114%; in the assay on SW-620 colon, 110%; in the assay on MCF7 breast it was 93.2%; in the assay on HCT-116 colon, 104%. Moreover, the growth in the assay with HCC-2998 colon was 107%.
For the compound `Cn1c2c(c3ccc(Cl)c(Cl)c31)C(C#N)C1(CCNCC1)NC2=O` (stereo not drawn), the growth in the assay with T-47D breast was 46.8%; in the assay on BT-549 breast, 45%; in the assay on MDA-MB-435 melanoma, 5.97% (active); in the assay with SW-620 colon it was 30.5%; in the assay on MCF7 breast, -12.3% (active); with HCT-116 colon, 13%. Moreover, the growth with HCC-2998 colon is -17.8% (active).
As for `O=C(O)CN1C(=O)CCC1=O`, the growth in the assay with T-47D breast is 90.4%; with BT-549 breast, 103%; in the assay with MDA-MB-435 melanoma, 102%; with SW-620 colon, 114%; in the assay with MCF7 breast it was 92%; in the assay on HCT-116 colon, 115%. In addition, the growth in the assay on HCC-2998 colon is 110%.
Turning to `Cc1ccc(NS(=O)(=O)c2ccc3c(c2)C2OCCC2C(c2ccc(C(=O)C(C)C)cc2)N3)cc1C` (stereo not drawn), the growth in the assay on T-47D breast is 24.3%; with BT-549 breast, 54.3%; with MDA-MB-435 melanoma, 36.3%; with SW-620 colon, 51.4%; with MCF7 breast, 17.6%; with HCT-116 colon, 30.4%. The growth with HCC-2998 colon is 62.2%.
In the case of `COC(=O)c1c2c(c[n+]([O-])c1C)C(=O)C=CC2=O`, the growth in the assay with T-47D breast is -11.9% (active); with BT-549 breast it was 71.4%; in the assay with MDA-MB-435 melanoma, -81.8% (active); with SW-620 colon it was 0.106% (active); in the assay on MCF7 breast it was -62% (active); in the assay with HCT-116 colon, -9.77% (active). Moreover, the growth in the assay with HCC-2998 colon is 88.1%.
With `O=S(=O)(NCCCNc1cc(-c2c(-c3cccc(O)c3)nc3sccn23)ccn1)c1cccc(Cl)c1`, the growth was 6.58% (active) in the assay with T-47D breast; 21.5% in the assay with BT-549 breast; 27.4% in the assay on MDA-MB-435 melanoma; 48.4% in the assay with SW-620 colon; 55.5% in the assay on MCF7 breast; 33.5% with HCT-116 colon. The growth with HCC-2998 colon is 58.2%.
`Cn1c(=O)c2c(nc(Cl)n2CCl)n(C)c1=O`: the growth in the assay on T-47D breast was 103%; with BT-549 breast, 61.8%; with MDA-MB-435 melanoma it was 43.5%; with SW-620 colon, 45.9%; in the assay on MCF7 breast, 84.4%; with HCT-116 colon it was 95.9%.
As for `O=C(NCCc1ccc(O)c(O)c1)C12CC3CC(CC(C3)C1)C2`, the growth in the assay with T-47D breast was 93.1%; in the assay with BT-549 breast it was 92.7%; with MDA-MB-435 melanoma, 107%; in the assay with SW-620 colon it was 91%; in the assay on MCF7 breast, 89.4%; in the assay with HCT-116 colon, 82.6%. Also, the growth with HCC-2998 colon is 115%.
Regarding `CC1=C(SCCC(=O)OC(C[Se]C2=C(C)C(=O)c3ccccc3C2=O)C(=O)NCCCCCC(=O)OCc2ccccc2)C(=O)c2ccccc2C1=O` (stereo not drawn), the growth in the assay on T-47D breast is 49.9%; in the assay on BT-549 breast, 67.3%; with MDA-MB-435 melanoma it was 25.1%; with SW-620 colon it was 45.7%; in the assay with MCF7 breast, 28.2%; with HCT-116 colon, 4.77% (active). Further, the growth in the assay with HCC-2998 colon is 32%.
For the compound `O=C(O)C1CCC(=O)N1C(=O)OCc1ccccc1` (stereo not drawn), the growth was 108% with T-47D breast; 112% with BT-549 breast; 91.3% with MDA-MB-435 melanoma; 101% with SW-620 colon; 91.6% with MCF7 breast; 107% in the assay on HCT-116 colon. Besides, in the assay on HCC-2998 colon, the growth was 104%.
Take `CC(CN1CCCCC1)C(=O)c1ccccc1` (stereo not drawn): the growth in the assay on T-47D breast is 99.2%; in the assay on BT-549 breast, 116%; with MDA-MB-435 melanoma, 104%; in the assay on SW-620 colon, 104%; in the assay with MCF7 breast, 91%; in the assay with HCT-116 colon, 112%. Also, the growth in the assay on HCC-2998 colon was 119%.
As to `COc1ccc(C(=O)Nn2c(NCC(=O)N3c4ccccc4Sc4ccccc43)nnc2-c2ccc(O)cc2)cc1`, the growth is 106% in the assay on T-47D breast; 96.5% with BT-549 breast; 102% with MDA-MB-435 melanoma; 104% with SW-620 colon; 111% in the assay with MCF7 breast; 101% in the assay on HCT-116 colon.
For `CN(C)CC1C(=O)O[C@H]2[C@H]1CC/C(COC(=O)c1cc3ccccc3[nH]1)=C\CC[C@@]1(C)O[C@@H]21` (stereo partly drawn), the growth in the assay on T-47D breast was -76.6% (active); in the assay with BT-549 breast, -52% (active); in the assay with MDA-MB-435 melanoma, -38.2% (active); with SW-620 colon it was -19.3% (active); in the assay on MCF7 breast it was -41.8% (active); in the assay with HCT-116 colon, -83.3% (active). Besides, the growth in the assay on HCC-2998 colon is -82% (active).
As for `O=C(/C=C/c1c(Cl)nc2sccn12)c1ccc(F)c(F)c1`, the growth with T-47D breast is 50.3%; in the assay on BT-549 breast, 71.6%; in the assay with MDA-MB-435 melanoma it was 82.6%; in the assay with SW-620 colon, 77.3%; with MCF7 breast, 45.2%; in the assay on HCT-116 colon, 69.5%. For the same compound, in the assay on HCC-2998 colon, the growth is 85.6%.
For `Cc1nc2ccccc2c(/C=C/c2ccc(Cl)cc2)c1C(=O)/C=C/c1ccc(F)cc1`, the growth was 17.7% in the assay on T-47D breast; 13.9% in the assay on BT-549 breast; -21.3% (active) in the assay on MDA-MB-435 melanoma; -19.6% (active) in the assay on SW-620 colon; 17.6% in the assay with MCF7 breast; -70.5% (active) in the assay on HCT-116 colon. In addition, the growth in the assay with HCC-2998 colon is -67.3% (active); with KM12 colon, 21.2%.
In the case of `NS(=O)(=O)c1cnccc1Oc1cccc2cccnc12`, the growth in the assay with T-47D breast is 109%; in the assay on BT-549 breast it was 93.3%; in the assay on MDA-MB-435 melanoma, 108%; with SW-620 colon, 106%; in the assay with MCF7 breast, 93.4%; with HCT-116 colon it was 97%. Further, the growth in the assay with HCC-2998 colon is 95.9%.
Regarding `Cc1cc(NCc2cc(Nc3ccnc4cc(Cl)ccc34)ccc2F)nc(N2CCN(C)CC2)n1`, the growth in the assay on T-47D breast was -42.4% (active); in the assay on BT-549 breast, 28.2%; in the assay on MDA-MB-435 melanoma it was -96.7% (active); in the assay on SW-620 colon, 0.137% (active); in the assay with MCF7 breast it was 1.13% (active); in the assay with HCT-116 colon it was 0.262% (active). In addition, in the assay on HCC-2998 colon, the growth is -35.2% (active).
